Reference: the supplement of paper PMC10849652
Of roughly 8,800 targets only a part is listed; those with a hit were picked by preference. About 0.5% of all pairs of compound and target were hits.

compound: CCN(CCCOc1ccc2c(Nc3cc(CC(=O)Nc4cccc(F)c4)[nH]n3)ncnc2c1)CCOP(=O)(O)O [barasertib]; test: log2 fold change, soluble protein after heating vs DMSO (PISA); higher = thermal stabilisation; K562 lysate, 10 uM; active = over 0.2 and 3.5 SD of the protein, either way, in both replicates (recomputed)
In short: (§1)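 K562 pellets were dounce-homogenised in PBS pH 7.4 containing 1 mM MgCl2, and the crude extract, at 1 mg/mL protein, was exposed to 10 μM compound for 30 min. Aliquots were heated for 3 min across 48°C-58°C, pooled, brought to 0.5% NP-40 at 4°C and spun at 21,000xg for 90 min, with the supernatant taken as soluble protein. TMTpro 16plex LC-MS/MS with equalised channel sums quantified that protein. Values are log-two fold changes in thermal stability relative to solvent controls, taken from duplicates.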

Sequence of UniProt Q96BY6 (Q96BY6 whole entry, looked up): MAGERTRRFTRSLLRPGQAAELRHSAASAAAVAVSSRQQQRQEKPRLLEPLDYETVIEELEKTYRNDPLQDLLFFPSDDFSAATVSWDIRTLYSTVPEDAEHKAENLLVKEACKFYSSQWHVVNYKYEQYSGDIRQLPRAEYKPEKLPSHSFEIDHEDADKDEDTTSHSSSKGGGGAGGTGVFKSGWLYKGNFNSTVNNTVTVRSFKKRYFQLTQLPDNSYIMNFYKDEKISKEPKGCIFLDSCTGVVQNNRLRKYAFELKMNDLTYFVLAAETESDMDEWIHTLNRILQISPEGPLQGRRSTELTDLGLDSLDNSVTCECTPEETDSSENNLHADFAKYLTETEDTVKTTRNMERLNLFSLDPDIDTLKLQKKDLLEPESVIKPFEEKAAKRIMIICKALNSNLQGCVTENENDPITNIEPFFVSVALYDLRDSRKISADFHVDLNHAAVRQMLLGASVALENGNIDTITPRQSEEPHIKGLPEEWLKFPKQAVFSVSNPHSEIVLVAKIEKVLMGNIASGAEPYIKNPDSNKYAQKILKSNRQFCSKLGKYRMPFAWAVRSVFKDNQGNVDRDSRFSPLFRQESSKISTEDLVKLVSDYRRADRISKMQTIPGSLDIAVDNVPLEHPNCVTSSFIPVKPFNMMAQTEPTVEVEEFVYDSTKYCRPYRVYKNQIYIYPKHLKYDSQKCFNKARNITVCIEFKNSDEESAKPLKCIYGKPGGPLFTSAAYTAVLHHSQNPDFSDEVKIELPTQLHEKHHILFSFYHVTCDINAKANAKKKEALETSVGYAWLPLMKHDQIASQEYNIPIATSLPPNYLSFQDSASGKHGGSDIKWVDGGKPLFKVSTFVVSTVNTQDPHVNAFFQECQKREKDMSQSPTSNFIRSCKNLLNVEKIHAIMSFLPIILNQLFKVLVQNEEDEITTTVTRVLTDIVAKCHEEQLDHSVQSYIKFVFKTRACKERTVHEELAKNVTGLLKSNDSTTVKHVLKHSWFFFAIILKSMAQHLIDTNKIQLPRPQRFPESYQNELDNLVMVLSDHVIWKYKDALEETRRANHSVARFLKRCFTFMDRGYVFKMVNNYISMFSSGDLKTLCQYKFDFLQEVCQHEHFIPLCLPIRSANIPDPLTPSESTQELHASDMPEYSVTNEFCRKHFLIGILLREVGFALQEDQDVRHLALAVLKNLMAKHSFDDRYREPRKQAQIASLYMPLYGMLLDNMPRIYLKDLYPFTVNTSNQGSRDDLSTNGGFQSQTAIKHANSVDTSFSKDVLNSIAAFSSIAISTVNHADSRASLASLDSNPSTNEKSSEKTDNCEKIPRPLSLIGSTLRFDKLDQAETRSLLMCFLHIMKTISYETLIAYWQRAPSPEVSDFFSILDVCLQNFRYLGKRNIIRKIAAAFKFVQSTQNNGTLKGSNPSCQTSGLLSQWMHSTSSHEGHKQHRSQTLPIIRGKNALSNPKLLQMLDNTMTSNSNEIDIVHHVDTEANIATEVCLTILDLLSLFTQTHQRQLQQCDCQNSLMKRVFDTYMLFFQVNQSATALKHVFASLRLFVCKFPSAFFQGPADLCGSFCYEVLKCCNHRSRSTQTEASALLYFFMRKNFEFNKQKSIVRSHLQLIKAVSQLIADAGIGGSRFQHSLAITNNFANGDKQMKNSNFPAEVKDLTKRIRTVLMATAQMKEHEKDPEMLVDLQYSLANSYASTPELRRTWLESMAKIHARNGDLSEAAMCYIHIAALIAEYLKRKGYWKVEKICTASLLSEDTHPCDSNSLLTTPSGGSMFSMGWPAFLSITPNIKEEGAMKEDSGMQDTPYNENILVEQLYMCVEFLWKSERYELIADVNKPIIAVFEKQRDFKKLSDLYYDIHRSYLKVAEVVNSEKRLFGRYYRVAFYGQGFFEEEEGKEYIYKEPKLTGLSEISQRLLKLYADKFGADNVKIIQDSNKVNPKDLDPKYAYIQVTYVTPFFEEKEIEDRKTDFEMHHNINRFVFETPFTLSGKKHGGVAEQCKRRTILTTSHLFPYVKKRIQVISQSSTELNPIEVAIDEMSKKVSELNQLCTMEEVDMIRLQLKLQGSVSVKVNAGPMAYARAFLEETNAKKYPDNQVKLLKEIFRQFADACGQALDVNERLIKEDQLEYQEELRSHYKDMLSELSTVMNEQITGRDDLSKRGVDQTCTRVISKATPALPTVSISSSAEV
Sequence of UniProt Q13057 (Q13057 whole entry, looked up): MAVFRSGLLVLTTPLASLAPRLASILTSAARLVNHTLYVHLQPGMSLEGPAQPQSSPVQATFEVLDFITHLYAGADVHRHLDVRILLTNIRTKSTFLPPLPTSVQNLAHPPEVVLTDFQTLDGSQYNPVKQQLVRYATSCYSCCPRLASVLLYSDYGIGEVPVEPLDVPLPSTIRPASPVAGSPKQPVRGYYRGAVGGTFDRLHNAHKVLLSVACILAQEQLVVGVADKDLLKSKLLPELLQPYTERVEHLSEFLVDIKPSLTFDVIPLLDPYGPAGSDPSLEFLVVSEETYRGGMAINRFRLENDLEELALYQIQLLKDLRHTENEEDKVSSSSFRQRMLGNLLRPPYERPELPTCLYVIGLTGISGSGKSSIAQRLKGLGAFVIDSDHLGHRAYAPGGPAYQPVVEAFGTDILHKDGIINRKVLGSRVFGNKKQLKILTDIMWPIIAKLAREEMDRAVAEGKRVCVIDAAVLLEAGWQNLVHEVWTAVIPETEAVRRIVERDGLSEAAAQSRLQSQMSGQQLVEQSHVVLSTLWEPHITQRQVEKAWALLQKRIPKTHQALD
Sequence of UniProt P51790 (P51790 whole entry, looked up): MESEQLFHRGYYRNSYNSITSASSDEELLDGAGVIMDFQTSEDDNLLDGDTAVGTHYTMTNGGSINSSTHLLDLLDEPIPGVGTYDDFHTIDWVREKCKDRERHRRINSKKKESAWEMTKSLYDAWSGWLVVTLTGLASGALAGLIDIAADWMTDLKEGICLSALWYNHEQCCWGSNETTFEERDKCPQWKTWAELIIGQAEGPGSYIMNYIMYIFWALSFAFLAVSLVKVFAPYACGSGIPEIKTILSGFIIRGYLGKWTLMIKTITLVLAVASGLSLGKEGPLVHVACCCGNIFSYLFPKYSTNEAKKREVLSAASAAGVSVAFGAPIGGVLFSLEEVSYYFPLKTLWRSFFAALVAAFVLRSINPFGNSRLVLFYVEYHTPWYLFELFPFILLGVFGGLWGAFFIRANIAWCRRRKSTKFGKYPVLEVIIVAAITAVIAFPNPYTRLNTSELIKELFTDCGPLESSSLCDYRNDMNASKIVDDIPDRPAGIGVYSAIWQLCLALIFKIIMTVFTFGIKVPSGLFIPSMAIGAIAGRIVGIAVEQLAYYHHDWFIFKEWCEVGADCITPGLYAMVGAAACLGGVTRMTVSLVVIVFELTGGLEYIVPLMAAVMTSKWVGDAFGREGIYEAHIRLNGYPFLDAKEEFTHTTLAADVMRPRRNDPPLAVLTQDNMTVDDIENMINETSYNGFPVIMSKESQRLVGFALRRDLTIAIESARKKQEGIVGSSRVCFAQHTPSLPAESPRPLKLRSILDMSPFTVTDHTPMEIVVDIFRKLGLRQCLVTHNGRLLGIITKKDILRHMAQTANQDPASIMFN
Sequence of UniProt Q9NQI0 (Q9NQI0 whole entry, looked up): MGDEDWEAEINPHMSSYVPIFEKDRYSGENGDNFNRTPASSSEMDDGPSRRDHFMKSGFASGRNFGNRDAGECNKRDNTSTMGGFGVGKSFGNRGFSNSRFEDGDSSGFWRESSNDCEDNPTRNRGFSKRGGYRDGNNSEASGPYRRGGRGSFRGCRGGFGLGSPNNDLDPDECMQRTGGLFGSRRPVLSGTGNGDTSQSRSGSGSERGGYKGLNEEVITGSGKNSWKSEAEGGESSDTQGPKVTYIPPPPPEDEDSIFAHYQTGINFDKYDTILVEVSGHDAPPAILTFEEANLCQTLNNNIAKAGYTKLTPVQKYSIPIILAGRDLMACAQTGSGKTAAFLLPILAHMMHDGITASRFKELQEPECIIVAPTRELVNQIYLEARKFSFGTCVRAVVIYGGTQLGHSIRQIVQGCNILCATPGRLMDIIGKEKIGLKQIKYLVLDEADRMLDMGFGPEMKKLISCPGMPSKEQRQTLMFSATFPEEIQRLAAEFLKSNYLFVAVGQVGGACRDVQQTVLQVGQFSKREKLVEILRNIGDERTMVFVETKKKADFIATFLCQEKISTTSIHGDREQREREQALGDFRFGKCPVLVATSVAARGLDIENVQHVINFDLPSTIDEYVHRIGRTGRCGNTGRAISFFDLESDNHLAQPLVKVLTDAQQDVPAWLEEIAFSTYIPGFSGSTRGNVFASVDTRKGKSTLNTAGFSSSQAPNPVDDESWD
Sequence of UniProt Q9H9E3 (Q9H9E3 whole entry, looked up): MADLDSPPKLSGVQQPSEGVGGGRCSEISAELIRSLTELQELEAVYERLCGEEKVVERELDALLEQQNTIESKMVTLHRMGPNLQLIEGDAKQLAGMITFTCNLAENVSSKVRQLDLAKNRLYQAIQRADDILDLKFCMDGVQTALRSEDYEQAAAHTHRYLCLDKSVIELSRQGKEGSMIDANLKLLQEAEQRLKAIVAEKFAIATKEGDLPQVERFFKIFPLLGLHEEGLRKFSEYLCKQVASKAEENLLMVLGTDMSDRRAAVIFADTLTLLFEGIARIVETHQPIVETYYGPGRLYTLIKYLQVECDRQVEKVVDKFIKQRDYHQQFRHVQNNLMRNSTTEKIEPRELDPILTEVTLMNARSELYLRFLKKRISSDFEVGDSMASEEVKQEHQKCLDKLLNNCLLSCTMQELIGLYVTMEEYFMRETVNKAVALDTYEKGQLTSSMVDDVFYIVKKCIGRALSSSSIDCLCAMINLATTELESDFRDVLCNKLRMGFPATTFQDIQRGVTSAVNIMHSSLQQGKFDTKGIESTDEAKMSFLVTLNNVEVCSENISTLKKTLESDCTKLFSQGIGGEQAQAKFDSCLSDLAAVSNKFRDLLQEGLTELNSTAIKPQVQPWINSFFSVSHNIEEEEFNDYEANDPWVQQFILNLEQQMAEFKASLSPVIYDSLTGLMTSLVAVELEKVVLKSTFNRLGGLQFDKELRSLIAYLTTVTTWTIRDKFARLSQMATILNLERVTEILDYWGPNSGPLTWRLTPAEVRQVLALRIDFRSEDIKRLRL

Target | log2 fold change
DHFR (UniProt P00374) | 0.061 (inactive)
COG4 (UniProt Q9H9E3) | 0.085 (inactive)
COASY isoform 2 (UniProt Q13057) | 0.011 (inactive)
DDX4 (UniProt Q9NQI0) | 0.069 (inactive)
COG5 isoform 2 (UniProt Q9UP83) | -0.116 (inactive)
CSNK1A1 (UniProt P48729) | -0.003 (inactive)
DLG3 isoform 2 (UniProt Q92796) | 0.047 (inactive)
CSNK1G3 (UniProt Q9Y6M4) | -0.028 (inactive)
CUX1 isoform 3 (UniProt P39880) | -0.011 (inactive)
CINP isoform 3 (UniProt Q9BW66) | 0.052 (inactive)
CNTN4 (UniProt Q8IWV2) | 0.03 (inactive)
DNAH10 (UniProt Q8IVF4) | 0.069 (inactive)
COQ8A (UniProt Q8NI60) | 0.134 (inactive)
CNOT4 isoform 9 (UniProt O95628) | -0.195 (inactive)
CKS1B (UniProt P61024) | 0.029 (inactive)
DDB2 (UniProt Q92466) | 0.025 (inactive)
DIAPH1 (UniProt O60610) | 0.006 (inactive)
COQ9 (UniProt O75208) | 0.275 (active)
DPY19L3 (UniProt Q6ZPD9) | 0.071 (inactive)
CSNK1D (UniProt P48730) | -0.092 (inactive)
DENND1B (UniProt Q6P3S1) | 0.01 (inactive)
DOCK10 (UniProt Q96BY6) | -0.054 (inactive)
DEF6 (UniProt Q9H4E7) | -0.05 (inactive)
CNIH4 (UniProt Q9P003) | 0.585 (inactive)
CLCN3 (UniProt P51790) | 0.014 (inactive)
DIAPH1 (UniProt H9KV28) | 0.091 (inactive)
CUEDC2 (UniProt Q9H467) | 0.026 (inactive)
DNAH5 (UniProt Q8TE73) | 0.006 (inactive)
CLASP2 (UniProt O75122) | -0.015 (inactive)

compound: CC[C@@H]1C(=O)N(C)c2cnc(Nc3ccc(C(=O)NC4CCN(C)CC4)cc3OC)nc2N1C1CCCC1; test: as above
In short: as §1

Target | log2 fold change
DHFR (UniProt P00374) | -0.035 (inactive)
COG4 (UniProt Q9H9E3) | -0.048 (inactive)
COASY isoform 2 (UniProt Q13057) | -0.075 (inactive)
DDX4 (UniProt Q9NQI0) | -0.071 (inactive)
COG5 isoform 2 (UniProt Q9UP83) | -0.056 (inactive)
COX7B (UniProt P24311) | -0.01 (inactive)
CSNK1A1 (UniProt P48729) | 0.078 (inactive)
DLG3 isoform 2 (UniProt Q92796) | -0.128 (inactive)
CUX1 isoform 2 (UniProt Q13948) | -0.087 (inactive)
DCTN1 isoform 4 (UniProt Q14203) | 0.139 (inactive)
DDAH1 (UniProt O94760) | 0.04 (inactive)
CUX1 isoform 3 (UniProt P39880) | 0.028 (inactive)
CINP isoform 3 (UniProt Q9BW66) | 0.098 (inactive)
CNNM2 (UniProt Q9H8M5) | 0 (inactive)
CNTN4 (UniProt Q8IWV2) | 0.295 (inactive)
DNAJC24 (UniProt Q6P3W2) | 0.017 (inactive)

Target | log2 fold change
DNAH10 (UniProt Q8IVF4) | 0.064 (inactive)
COQ8A (UniProt Q8NI60) | 0.026 (inactive)
CNOT4 isoform 9 (UniProt O95628) | 0.028 (inactive)
CKS1B (UniProt P61024) | -0.031 (inactive)
DDB2 (UniProt Q92466) | 0.015 (inactive)
DIAPH1 (UniProt O60610) | -0.001 (inactive)
COQ9 (UniProt O75208) | 0 (inactive)
DPY19L3 (UniProt Q6ZPD9) | 0.043 (inactive)
DOCK10 (UniProt Q96BY6) | 0.085 (inactive)
DEF6 (UniProt Q9H4E7) | -0.101 (inactive)
CNIH4 (UniProt Q9P003) | 0.051 (inactive)
CLCN3 (UniProt P51790) | -0.178 (inactive)
DIAPH1 (UniProt H9KV28) | -0.049 (inactive)
CUEDC2 (UniProt Q9H467) | 0.038 (inactive)
CLASP2 (UniProt O75122) | 0.021 (inactive)
